From PubChem BioAssay (EPA / NIEHS)
Activity calls are given as the source filed them. The calls were made as follows: active = hit-call score of the fitted dose curve at least 0.9, where 1 is the maximum; inactive = score below 0.9.

Experiments:
[1] = read-out: Macrophage colony-stimulating factor (MCSF), CSF1 (gene 1435); assay: BSK_hDFCGF_MCSF: BioMAP Diversity Plus: hDFCGF Assay for Macrophage colony-stimulating factor (MCSF) Biomarker Activity (AID 2283060); settings: primary human foreskin fibroblasts; actives raise or lower the signal
Method in brief: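 M-CSF levels, determined by ELISA, are taken at 24 h after dosing human skin fibroblasts. Responses in either direction are fitted with DMSO serving as the baseline.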

[2] = BSK_hDFCGF_SRB: Viability Assessment in the BioMAP Diversity Plus: hDFCGF Assay (AID 2283061); settings: primary human foreskin fibroblasts;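 also: cells exposed to compound for 24 h before the read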
Method in brief: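 Cells were dosed with test chemical, cultured 24 h, fixed with 10% TCA, then stained with 0.1% SRB and read at 560 nm. The fibroblasts were human foreskin primary cells, and DMSO served as baseline.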

[3] = read-out: TIMP metallopeptidase inhibitor 1 (TIMP1), TIMP1 (gene 7076); assay: BSK_hDFCGF_TIMP1: BioMAP Diversity Plus: hDFCGF Assay for TIMP metallopeptidase inhibitor 1 (TIMP1) Biomarker Activity (AID 2283062); settings: primary human foreskin fibroblasts; actives raise or lower the signal
Method in brief: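 Fibroblasts from human foreskin are treated with test chemical and harvested at 24 h. TIMP-1 is quantified by ELISA, and gain or loss of signal is scored against DMSO.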

[4] = read-out: Monokine induced gamma interferon (MIG), CXCL9 (gene 4283); assay: BSK_hDFCGF_MIG: BioMAP Diversity Plus: hDFCGF Assay for Monokine induced gamma interferon (MIG) Biomarker Activity (AID 2283063); settings: primary human foreskin fibroblasts; actives raise or lower the signal
Method in brief: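 MIG signal, determined by ELISA, reflects 24 h chemical exposure of human skin primary fibroblasts. DMSO serves as negative control and baseline.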

[5] = read-out: Matrix Metallopeptidase 1 (MMP1), MMP1 (gene 4312); assay: BSK_hDFCGF_MMP1: BioMAP Diversity Plus: hDFCGF Assay for Matrix Metallopeptidase 1 (MMP1) Biomarker Activity (AID 2283064); settings: primary human foreskin fibroblasts; actives raise or lower the signal
Method in brief: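 Human foreskin fibroblasts exposed to chemical for 24 h; MMP1 detected by ELISA, with DMSO as baseline for bidirectional fitting.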

[6] = read-out: Vascular cell adhesion molecule 1 (VCAM1), VCAM1 (gene 7412); assay: BSK_hDFCGF_VCAM1: BioMAP Diversity Plus: hDFCGF Assay for Vascular cell adhesion molecule 1 (VCAM1) Biomarker Activity (AID 2283065); settings: primary human foreskin fibroblasts; actives raise or lower the signal;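 as to AC50: VCAM-1 protein level quantified by ELISA after 24 h chemical exposure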
Method in brief: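 Cells are dosed, cultured for 24 h, then VCAM-1 is quantified by ELISA; signal increases and decreases are both fitted relative to DMSO.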

[7] = read-out: Plasminogen activator inhibitor-1 (PAI1), SERPINE1 (gene 5054); assay: BSK_hDFCGF_PAI1: BioMAP Diversity Plus: hDFCGF Assay for Plasminogen activator inhibitor-1 (PAI1) Biomarker Activity (AID 2283066); settings: primary human foreskin fibroblasts; actives raise or lower the signal
Method in brief: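 PAI-1 levels in human dermal foreskin fibroblasts were quantified by ELISA 24 h after dosing, with gain or loss analysed against DMSO. Overt cytotoxicity was checked by sulforhodamine B total-protein staining in parallel cultures.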

[8] = read-out: Intercellular Adhesion Molecule 1 (ICAM1), ICAM1 (gene 3383); assay: BSK_KF3CT_ICAM1: BioMAP Diversity Plus: KF3CT Assay for Intercellular Adhesion Molecule 1 (ICAM1) Biomarker Activity (AID 2283067); settings: primary human keratinocytes with fibroblasts; actives raise or lower the signal
Method in brief: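 Dose the keratinocyte/fibroblast co-culture, wait 24 h, measure ICAM-1 by ELISA, then fit increases or decreases against DMSO. Cytotoxicity is checked in parallel cultures by SRB total-protein staining.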

[9] = BSK_KF3CT_SRB: Viability Assessment in the BioMAP Diversity Plus: KF3CT Assay (AID 2283069); settings: primary human keratinocytes with fibroblasts;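 also: fitted for both signal gain and loss against DMSO baseline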
Method in brief: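 Overt cytotoxicity is assessed as total protein by sulforhodamine B staining in parallel human skin co-cultures at 24 h after dosing. DMSO serves as negative control and baseline.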

[10] = read-out: Interleukin-1 alpha (IL1a), IL1A (gene 3552); assay: BSK_KF3CT_IL1a: BioMAP Diversity Plus: KF3CT Assay for Interleukin-1 alpha (IL1a) Biomarker Activity (AID 2283070); settings: primary human keratinocytes with fibroblasts; actives raise or lower the signal
Method in brief: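 Readout is IL-1a level by ELISA, compared bidirectionally with DMSO as baseline. Cells: human keratinocytes co-cultured with foreskin fibroblasts, harvested 24 h post-dose.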

[11] = read-out: TIMP metallopeptidase inhibitor 2 (TIMP2), TIMP2 (gene 7077); assay: BSK_KF3CT_TIMP2: BioMAP Diversity Plus: KF3CT Assay for TIMP metallopeptidase inhibitor 2 (TIMP2) Biomarker Activity (AID 2283071); settings: primary human keratinocytes with fibroblasts; actives raise or lower the signal
Method in brief: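 TIMP-2 measured by ELISA at 24 h in human keratinocyte/fibroblast primary co-cultures exposed to chemicals. Both increases and decreases were fitted against DMSO. Parallel cultures were stained with SRB for total protein as an overt-cytotoxicity check.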

[12] = read-out: Transforming growth factor beta 1 (TGFb1), TGFB1 (gene 7040); assay: BSK_KF3CT_TGFb1: BioMAP Diversity Plus: KF3CT Assay for Transforming growth factor beta 1 (TGFb1) Biomarker Activity (AID 2283072); settings: primary human keratinocytes with fibroblasts; actives raise or lower the signal
Method in brief: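 ELISA quantifies TGF-b1 at 24 h post-dose in a primary human skin co-culture of keratinocytes and fibroblasts, with gain or loss judged against DMSO. Parallel SRB total-protein staining flags overt cytotoxicity.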

[13] = read-out: C-C motif chemokine 2 (Homo sapiens) (UniProt P13500); assay: BSK_KF3CT_MCP1: BioMAP Diversity Plus: KF3CT Assay for Monocyte Chemoattractant Protein 1 (MCP1/CCL2) Biomarker Activity (AID 2283073); settings: primary human keratinocytes with fibroblasts; actives raise or lower the signal
Method in brief: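 Keratinocytes and foreskin fibroblasts were co-cultured, dosed with chemical, and sampled 24 h later. MCP-1 was quantified by ELISA, and the endpoint was analyzed with bidirectional fitting using DMSO as negative control.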

[14] = read-out: Matrix Metallopeptidase 9 (MMP9), MMP9 (gene 4318); assay: BSK_KF3CT_MMP9: BioMAP Diversity Plus: KF3CT Assay for Matrix Metallopeptidase 9 (MMP9) Biomarker Activity (AID 2283074); settings: primary human keratinocytes with fibroblasts; actives raise or lower the signal;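 as to AC50: MMP9 protein level quantified by ELISA in the co-culture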
Method in brief: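 Values come from bidirectional fitting relative to DMSO of MMP-9 levels, which were measured by ELISA. Measurements were taken 24 h after chemical dosing of a keratinocyte and foreskin fibroblast co-culture.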

[15] = read-out: urokinase plasminogen activator (uPA), PLAU (gene 5328); assay: BSK_KF3CT_uPA: BioMAP Diversity Plus: KF3CT Assay for urokinase plasminogen activator (uPA) Biomarker Activity (AID 2283075); settings: primary human keratinocytes with fibroblasts; actives raise or lower the signal
Method in brief: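 Values derive from bidirectional fitting against DMSO controls. Keratinocyte/foreskin fibroblast co-cultures received chemical; 24 h later uPA was detected by ELISA, with SRB total-protein staining in parallel wells for overt cytotoxicity.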

CD40, CD40 (gene 958) = assay: BSK_LPS_CD40: BioMAP Diversity Plus: LPS Assay for CD40 Biomarker Activity (AID 2283076); settings: primary human HUVEC with PBMC; actives raise or lower the signal
Method in brief: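 CD40 signal, measured by ELISA, is fitted in both directions relative to DMSO vehicle. The system is an LPS-driven human vascular primary co-culture of endothelial cells and PBMC, sampled 24 h after compound addition.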

[16] = read-out: E-selectin (Homo sapiens) (UniProt P16581); assay: BSK_LPS_Eselectin: BioMAP Diversity Plus: LPS Assay for Eselectin Biomarker Activity (AID 2283077); settings: primary human HUVEC with PBMC; actives raise or lower the signal
Method in brief: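 Signal of E-selectin, detected by ELISA, served as the endpoint; cells were umbilical vein endothelium with PBMC, read 24 h after treatment. DMSO defined baseline, and both increases and decreases were fitted.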

[17] = read-out: Interleukin-8 (IL8), CXCL8 (gene 3576); assay: BSK_LPS_IL8: BioMAP Diversity Plus: LPS Assay for Interleukin-8 (IL8) Biomarker Activity (AID 2283078); settings: primary human HUVEC with PBMC; actives raise or lower the signal
Method in brief: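 Endothelial cells and PBMC from human donors are co-cultured, treated with chemicals and LPS, then assayed for IL-8 by ELISA after 24 h. Parallel SRB staining (0.1% SRB after 10% TCA fixation, 560 nm) flags cytotoxicity.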

[18] = BSK_LPS_SRB: Viability Assessment in the BioMAP Diversity Plus: LPS Assay (AID 2283079); settings: primary human HUVEC with PBMC;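 also: total protein by sulforhodamine B absorbance as a cytotoxicity measure; measured one day after compound addition; fitted in both directions against DMSO so loss or gain of signal counts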
Method in brief: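 Overt cytotoxicity was gauged by sulforhodamine B total-protein staining in a primary human vascular endothelial and mononuclear cell co-culture 24 h post-dosing. Activity was fitted in both directions relative to DMSO.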

Measured: AC50

Chain of E-selectin (Homo sapiens) (P16581 whole entry, looked up): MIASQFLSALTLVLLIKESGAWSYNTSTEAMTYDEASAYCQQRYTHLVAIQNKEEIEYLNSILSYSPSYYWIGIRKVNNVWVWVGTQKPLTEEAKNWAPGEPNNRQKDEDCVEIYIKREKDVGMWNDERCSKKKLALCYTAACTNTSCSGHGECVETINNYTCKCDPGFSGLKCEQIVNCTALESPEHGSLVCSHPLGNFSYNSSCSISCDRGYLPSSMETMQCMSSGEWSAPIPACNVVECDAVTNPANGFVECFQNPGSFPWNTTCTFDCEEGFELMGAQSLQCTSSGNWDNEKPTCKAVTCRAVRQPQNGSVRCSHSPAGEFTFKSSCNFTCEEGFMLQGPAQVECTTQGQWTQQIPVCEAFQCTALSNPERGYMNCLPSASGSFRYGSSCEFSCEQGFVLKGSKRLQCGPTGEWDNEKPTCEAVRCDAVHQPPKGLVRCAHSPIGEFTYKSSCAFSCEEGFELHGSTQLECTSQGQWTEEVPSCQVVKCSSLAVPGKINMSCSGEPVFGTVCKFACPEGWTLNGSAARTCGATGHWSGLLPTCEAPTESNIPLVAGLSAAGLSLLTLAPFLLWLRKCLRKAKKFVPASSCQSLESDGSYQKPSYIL

C[N+]1(C)CCCCC1
inactive: [1] | [2] | [3] | [4] | [5] | [6] | [7] | [8] | [9] | [10] | [11] | [12] | [13] | [14] | [15] | CD40, CD40 (gene 958) | [16] | [17] | [18]

CC1=NNC(=O)N(/N=C/c2cccnc2)C1
inactive: [1] | [2] | [3] | [4] | [5] | [6] | [7] | [8] | [9] | [10] | [11] | [12] | [13] | [14] | [15] | CD40, CD40 (gene 958) | [16] | [17] | [18]

COP(=O)(NC(C)=O)SC (stereo not given)
inactive: [1] | [2] | [3] | [4] | [5] | [6] | [7] | [8] | [9] | [10] | [11] | [12] | [13] | [14] | [15] | CD40, CD40 (gene 958) | [16] | [17] | [18]

CC(C)N(C(=O)SCC(Cl)=C(Cl)Cl)C(C)C
active: [1] 32 µM | [2] 33.8 µM | [3] 34.4 µM | [4] 33.8 µM | [5] 31.4 µM | [6] 34.8 µM | [7] 34.4 µM | [8] 29.8 µM | [9] 32.5 µM | [10] 30.5 µM | [11] 36.4 µM | [13] 30.5 µM | [14] 36.6 µM | [15] 32.6 µM | CD40, CD40 (gene 958) 29.9 µM | [16] 31.6 µM | [17] 29.5 µM | [18] 29.1 µM
inactive: [12]

CCC(=NOC/C=C/Cl)C1=C(O)CC(C2CCOCC2)CC1=O (stereo not given)
inactive: [1] | [2] | [3] | [4] | [5] | [6] | [7] | [8] | [9] | [10] | [11] | [12] | [13] | [14] | [15] | CD40, CD40 (gene 958) | [16] | [17] | [18]

COP(=O)(OC)C(O)C(Cl)(Cl)Cl (stereo not given)
inactive: [1] | [2] | [3] | [4] | [5] | [6] | [7] | [8] | [9] | [10] | [11] | [12] | [13] | [14] | [15] | CD40, CD40 (gene 958) | [16] | [18]

CCCOCC(=Nc1ccc(Cl)cc1C(F)(F)F)n1ccnc1
active: [1] 24.3 µM | [2] 30.4 µM | [3] 32 µM | [5] 33.2 µM | [6] 27.9 µM | [7] 26.3 µM | [8] 29.7 µM | [9] 32.7 µM | [10] 36.4 µM | [11] 31.7 µM | [12] 31.1 µM | [13] 31.3 µM | [14] 28 µM | [15] 33.2 µM | CD40, CD40 (gene 958) 22.3 µM | [16] 16.2 µM | [17] 32.5 µM | [18] 31.4 µM

CCOP(=S)(OCC)SCCSCC
inactive: [1] | [2] | [3] | [4] | [5] | [7] | [8] | [9] | [10] | [11] | [12] | [13] | [14] | CD40, CD40 (gene 958) | [16] | [17] | [18]
active: [6] 36.9 µM | [15] 29.4 µM

CCOP(=S)(OCC)Oc1ccc([N+](=O)[O-])cc1
active: [1] 9.79 µM | [6] 20 µM | [7] 20 µM | CD40, CD40 (gene 958) 16.7 µM
inactive: [2] | [3] | [4] | [5] | [8] | [9] | [10] | [11] | [12] | [13] | [14] | [15] | [16] | [17] | [18]

CNC(=O)ON=C(SC)C(=O)N(C)C
inactive: [1] | [2] | [3] | [4] | [5] | [6] | [7] | [8] | [9] | [10] | [11] | [12] | [13] | [14] | [15] | CD40, CD40 (gene 958) | [16] | [17] | [18]

CCCCSP(=O)(SCCCC)SCCCC
inactive: [2] | [3] | [4] | [5] | [6] | [7] | [8] | [9] | [10] | [11] | [12] | [13] | [14] | [15]
active: [1] 14.6 µM | CD40, CD40 (gene 958) 31.8 µM | [16] 32.6 µM | [17] 27.1 µM | [18] 16 µM

CC(Oc1cccc(Cl)c1)C(=O)O (stereo not given)
inactive: [1] | [2] | [3] | [4] | [5] | [6] | [7] | [8] | [9] | [11] | [12] | [13] | [14] | [15] | CD40, CD40 (gene 958) | [16] | [17] | [18]
active: [10] 1.15 µM

CCc1cnc(C2=NC(C)(C(C)C)C(=O)N2)c(C(=O)O)c1 (stereo not given)
inactive: [1] | [2] | [3] | [4] | [5] | [6] | [7] | [8] | [9] | [10] | [11] | [12] | [13] | [14] | [15] | CD40, CD40 (gene 958) | [16] | [17] | [18]
